PubChem BioAssay AID1159580 (chemical genetic matrix, 2015)
Where “and” joins values, the source holds several entries; their conditions need not be identical. Identical values can stand only once. In all, about 5,500 compounds went through this assay and about 2,000 (36%) were called active. Inconclusive results (about 18%) are left out. No stated cut-off is given here; in the data, active means normalized growth mostly below about 0.91 (no sharp cut-off); inconclusive means no clear call, values can overlap the other calls; inactive means mostly above about 0.92. This is one part of the list.

Experiment: chemical genetic growth profiling, strain panel (AID 1159580);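 further: tested at 20 µM; growth read once vehicle control cultures reached saturation at 30 °C; 1 = growth at the plate median or of vehicle wells; lower values mean less growth of the strain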
Conditions: growth OD

Measured: normalized growth

COc1ccc(CN(CCN(C)C)c2ccccn2)cc1
inactive: S. cerevisiae deletion strains, locus YJR066W, strain TOR1, hits give low values 0.997 | S. cerevisiae deletion strains, locus YJR075W, strain HOC1, hits give low values 0.979 | S. cerevisiae deletion strains, locus YKL009W, strain mrt4, hits give low values 0.954 | S. cerevisiae deletion strains, locus YKL068W, hits give low values 0.992 | S. cerevisiae deletion strains, locus YKL085W, strain MDH1 (second series), hits give low values 0.978 | S. cerevisiae deletion strains, locus YKL085W, strain MDH1, hits give low values 0.978 | S. cerevisiae deletion strains, locus YKL160W, strain elf1, hits give low values 1.04 | S. cerevisiae deletion strains, locus YKL190W, strain CNB1, hits give low values 0.996 | S. cerevisiae deletion strains, locus YKR001C, strain vps1, hits give low values 0.994 | S. cerevisiae deletion strains, locus YKR026C, strain gcn3, hits give low values 1.01 | S. cerevisiae deletion strains, locus YKR091W, strain srl3, hits give low values 1 | S. cerevisiae deletion strains, locus YLL001W, strain dnm1, hits give low values 1.01 | S. cerevisiae deletion strains, locus YLL026W, hits give low values 1.02 | S. cerevisiae deletion strains, locus YLL041C, strain sdh2, hits give low values 1.01 | S. cerevisiae deletion strains, locus YLR027C, strain aat2, hits give low values 1.02 | S. cerevisiae deletion strains, locus YLR039C, strain RIC1, hits give low values 0.996 | S. cerevisiae deletion strains, locus YLR058C, strain SHM2, hits give low values 0.997 | S. cerevisiae deletion strains, locus YLR102C, strain apc9, hits give low values 0.996 | S. cerevisiae deletion strains, locus YLR113W, strain HOG1, hits give low values 1.01 | S. cerevisiae deletion strains, locus YLR221C, strain rsa3, hits give low values 1.01 | S. cerevisiae deletion strains, locus YLR258W, strain gsy2, hits give low values 1.03 | S. cerevisiae deletion strains, locus YLR262C, strain YPT6 (second series), hits give low values 1.01 | S. cerevisiae deletion strains, locus YLR262C, strain YPT6, hits give low values 0.992 | S. cerevisiae deletion strains, locus YLR268W, strain sec22, hits give low values 0.963 | S. cerevisiae deletion strains, locus YLR320W, strain mms22, hits give low values 1.02 | S. cerevisiae deletion strains, locus YLR330W, strain CHS5, hits give low values 0.98 | S. cerevisiae deletion strains, locus YLR342W, strain FKS1 (second series), hits give low values 0.995 | S. cerevisiae deletion strains, locus YLR342W, strain FKS1, hits give low values 1.03 | S. cerevisiae deletion strains, locus YLR357W, strain rsc2, hits give low values 1.03 | S. cerevisiae deletion strains, locus YLR370C, strain arc18, hits give low values 1.02 | S. cerevisiae deletion strains, locus YLR371W, strain rom2, hits give low values 0.972 | S. cerevisiae deletion strains, locus YLR384C, strain iki3, hits give low values 1.02 | S. cerevisiae deletion strains, locus YLR418C, strain cdc73, hits give low values 1 | S. cerevisiae deletion strains, locus YML016C, strain PPZ1, hits give low values 0.997 | S. cerevisiae deletion strains, locus YML032C, strain rad52, hits give low values 0.979 | S. cerevisiae deletion strains, locus YML120C, strain ndi1, hits give low values 1.02 | S. cerevisiae deletion strains, locus YML124C, strain tub3, hits give low values 0.991 | S. cerevisiae deletion strains, locus YMR058W, strain fet3, hits give low values 1 | S. cerevisiae deletion strains, locus YMR078C, strain ctf18, hits give low values 0.992 | S. cerevisiae deletion strains, locus YMR125W, strain sto1, hits give low values 1.02 | S. cerevisiae deletion strains, locus YMR129W, hits give low values 1.01 | S. cerevisiae deletion strains, locus YMR205C, strain PFK2, hits give low values 1.02 | S. cerevisiae deletion strains, locus YMR223W, strain ubp8, hits give low values 1.02 | S. cerevisiae deletion strains, locus YMR231W, strain pep5, hits give low values 1.02 | S. cerevisiae deletion strains, locus YMR307W, strain GAS1, hits give low values 1.01 | S. cerevisiae deletion strains, locus YNL067W, strain RPL9B, hits give low values 0.996 | S. cerevisiae deletion strains, locus YNL071W, strain lat1, hits give low values 1.02 | S. cerevisiae deletion strains, locus YNL128W, strain TEP1, hits give low values 0.967 | S. cerevisiae deletion strains, locus YNL175C, strain NOP13, hits give low values 1.01 | S. cerevisiae deletion strains, locus YNL183C, strain NPR1, hits give low values 0.991 | S. cerevisiae deletion strains, locus YNL197C, strain WHI3, hits give low values 0.966 | S. cerevisiae deletion strains, locus YNL209W, strain ssb2, hits give low values 1.04 | S. cerevisiae deletion strains, locus YNL224C, strain SQS1, hits give low values 0.988 | S. cerevisiae deletion strains, locus YNL233W, strain BNI4, hits give low values 1 | S. cerevisiae deletion strains, locus YNL248C, strain rpa49, hits give low values 1.05 | S. cerevisiae deletion strains, locus YNL250W, strain rad50, hits give low values 0.985 | S. cerevisiae deletion strains, locus YNL271C, strain bni1, hits give low values 0.992 | S. cerevisiae deletion strains, locus YNL298W, strain CLA4, hits give low values 0.997 | S. cerevisiae deletion strains, locus YNL307C, strain MCK1, hits give low values 0.986 | S. cerevisiae deletion strains, locus YNL322C, strain KRE1 (second series), hits give low values 1.04 | S. cerevisiae deletion strains, locus YNR049C, strain mso1, hits give low values 1.01 | S. cerevisiae deletion strains, locus YNR052C, strain pop2, hits give low values 0.993 | S. cerevisiae deletion strains, locus YOL006C, strain TOP1, hits give low values 1.04 | S. cerevisiae deletion strains, locus YOL012C, strain htz1 0.809 | S. cerevisiae deletion strains, locus YOL147C, strain pex11, hits give low values 0.988 | S. cerevisiae deletion strains, locus YOR001W, strain rrp6, hits give low values 0.991 | S. cerevisiae deletion strains, locus YOR061W, strain CKA2, hits give low values 1 | S. cerevisiae deletion strains, locus YOR069W, strain VPS5, hits give low values 0.986 | S. cerevisiae deletion strains, locus YOR070C, strain gyp1, hits give low values 1.02 | S. cerevisiae deletion strains, locus YOR080W, strain dia2, hits give low values 1.03 | S. cerevisiae deletion strains, locus YOR083W, strain WHI5 (second series), hits give low values 0.991 | S. cerevisiae deletion strains, locus YOR083W, strain WHI5, hits give low values 0.998 | S. cerevisiae deletion strains, locus YOR106W, strain vam3, hits give low values 1.04 | S. cerevisiae deletion strains, locus YOR136W, strain idh2, hits give low values 1 | S. cerevisiae deletion strains, locus YOR144C, strain elg1, hits give low values 1 | S. cerevisiae deletion strains, locus YOR184W, strain ser1, hits give low values 1 | S. cerevisiae deletion strains, locus YOR231W, strain MKK1, hits give low values 1 | S. cerevisiae deletion strains, locus YOR265W, strain rbl2, hits give low values 1.02 | S. cerevisiae deletion strains, locus YOR270C, strain vph1, hits give low values 1.08 | S. cerevisiae deletion strains, locus YOR290C, strain snf2, hits give low values 1.04 | S. cerevisiae deletion strains, locus YOR316C, strain cot1, hits give low values 0.988 | S. cerevisiae deletion strains, locus YPL051W, strain arl3, hits give low values 1.04 | S. cerevisiae deletion strains, locus YPL078C, strain atp4, hits give low values 1.04 | S. cerevisiae deletion strains, locus YPL106C, strain sse1, hits give low values 1.04 | S. cerevisiae deletion strains, locus YPL240C, strain hsp82, hits give low values 1.01 | S. cerevisiae deletion strains, locus YPL241C, strain CIN2, hits give low values 0.995 and 0.99 | S. cerevisiae deletion strains, locus YPL256C, strain CLN2, hits give low values 1.05 | S. cerevisiae deletion strains, locus YPR119W, strain clb2, hits give low values 0.988 | S. cerevisiae deletion strains, locus YPR141C, strain kar3, hits give low values 0.981 | S. cerevisiae deletion strains, locus YPR163C, strain tif3, hits give low values 0.988 | S. cerevisiae deletion strains, locus YPR167C, strain met16, hits give low values 0.983 | S. cerevisiae deletion strains, strain wtn01, hits give low values 0.984 | S. cerevisiae strains, strain wild type, hits give low values 0.992
